# Measured values as given in PubChem BioAssay AID1159580 (chemical genetic matrix, 2015).
# In all, about 5,500 compounds went through this assay and about 2,000 (36%) were called active. Inconclusive results (about 18%) are left out. The list shows a part of the results. Values without a mark were called inactive. No stated cut-off is given here; in the data, active means normalized growth mostly below about 0.91 (no sharp cut-off); inconclusive means no clear call, values can overlap the other calls; inactive means mostly above about 0.92.
# Assay: chemical genetic growth profiling, strain panel (AID 1159580);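 further: tested at 20 µM; growth read once vehicle control cultures reached saturation at 30 °C; 1 = growth at the plate median or of vehicle wells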
# Conditions: S. cerevisiae deletion strains, growth OD
compound,measurement,setting,value
COc1cc(N=Cc2cc(Cl)cc(Cl)c2OC(=O)c2cc(OC)c(OC)c(OC)c2)c(OC)cc1Cl,normalized growth,"locus YAR019C, strain CDC15, stronger effect = lower value",0.965
same,normalized growth,"locus YBL105C, strain PKC1, stronger effect = lower value",0.977
same,normalized growth,"locus YBR135W, strain CKS1, stronger effect = lower value",0.969
same,normalized growth,"locus YBR136W, strain MEC1, stronger effect = lower value",0.974
same,normalized growth,"locus YBR160W, strain CDC28, stronger effect = lower value",0.968
same,normalized growth,"locus YDL017W, strain CDC7, stronger effect = lower value",0.981
same,normalized growth,"locus YDL028C, strain MPS1, stronger effect = lower value",0.959
same,normalized growth,"locus YDL101C, strain DUN1, stronger effect = lower value",0.962
same,normalized growth,"locus YDL108W, strain KIN28, stronger effect = lower value",0.945
same,normalized growth,"locus YDL132W, strain cdc53, stronger effect = lower value",0.966
same,normalized growth,"locus YDL214C, strain PRR2, stronger effect = lower value",0.369 (active)
same,normalized growth,"locus YDR052C, strain DBF4, stronger effect = lower value",0.989
same,normalized growth,"locus YDR054C, strain cdc34, stronger effect = lower value",0.98
same,normalized growth,"locus YDR226W, strain ADK1, stronger effect = lower value",0.947
same,normalized growth,"locus YDR477W, strain SNF1, stronger effect = lower value",0.31 (active)
same,normalized growth,"locus YER123W, strain YCK3, stronger effect = lower value",0.212 (active)
same,normalized growth,"locus YER133W, strain GLC7, stronger effect = lower value",0.398 (active)
same,normalized growth,"locus YFL009W, strain cdc4, stronger effect = lower value",0.956
same,normalized growth,"locus YFL029C, strain CAK1, stronger effect = lower value",0.971
same,normalized growth,"locus YFR003C, strain YPI1, stronger effect = lower value",0.975
same,normalized growth,"locus YFR019W, strain FAB1, stronger effect = lower value",0.34 (active)
same,normalized growth,"locus YFR028C, strain CDC14, stronger effect = lower value",0.962
same,normalized growth,"locus YGR040W, strain KSS1, stronger effect = lower value",0.381 (active)
same,normalized growth,"locus YGR052W, strain FMP48, stronger effect = lower value",0.235 (active)
same,normalized growth,"locus YGR092W, strain DBF2, stronger effect = lower value",0.183 (active)
same,normalized growth,"locus YHR030C, strain SLT2, stronger effect = lower value",0.145 (active)
same,normalized growth,"locus YHR079C, strain IRE1, stronger effect = lower value",0.161 (active)
same,normalized growth,"locus YHR082C, strain KSP1, stronger effect = lower value",0.176 (active)
same,normalized growth,"locus YHR205W, strain SCH9, stronger effect = lower value",0.202 (active)
same,normalized growth,"locus YIL147C, strain SLN1, stronger effect = lower value",0.977
same,normalized growth,"locus YJL095W, strain BCK1, stronger effect = lower value",0.177 (active)
same,normalized growth,"locus YJL128C, strain PBS2, stronger effect = lower value",0.937
same,normalized growth,"locus YJL157C, strain FAR1, stronger effect = lower value",0.32 (active)
same,normalized growth,"locus YJR016C, strain ILV3, stronger effect = lower value",0.987
same,normalized growth,"locus YJR066W, strain TOR1 (second series), stronger effect = lower value",0.463 (active)
same,normalized growth,"locus YJR066W, strain TOR1, stronger effect = lower value",0.148 (active)
same,normalized growth,"locus YKL048C, strain ELM1, stronger effect = lower value",0.458 (active)
same,normalized growth,"locus YKL067W, strain YNK1, stronger effect = lower value",0.392 (active)
same,normalized growth,"locus YKL101W, strain HSL1, stronger effect = lower value",0.346 (active)
same,normalized growth,"locus YKL193C, strain SDS22, stronger effect = lower value",0.972
same,normalized growth,"locus YKL203C, strain TOR2, stronger effect = lower value",0.345 (active)
same,normalized growth,"locus YLR113W, strain HOG1, stronger effect = lower value",0.243 (active)
same,normalized growth,"locus YLR133W, strain CKI1, stronger effect = lower value",0.354 (active)
same,normalized growth,"locus YLR403W, strain SFP1, stronger effect = lower value",0.244 (active)
same,normalized growth,"locus YML070W, strain DAK1, stronger effect = lower value",0.317 (active)
same,normalized growth,"locus YMR001C, strain CDC5, stronger effect = lower value",0.963
same,normalized growth,"locus YMR205C, strain PFK2 (second series), stronger effect = lower value",0.421 (active)
same,normalized growth,"locus YMR277W, strain FCP1, stronger effect = lower value",0.954
same,normalized growth,"locus YNL006W, strain LST8, stronger effect = lower value",0.982
same,normalized growth,"locus YNL020C, strain ARK1, stronger effect = lower value",0.335 (active)
same,normalized growth,"locus YNL161W, strain CBK1, stronger effect = lower value",0.98
same,normalized growth,"locus YNL183C, strain NPR1, stronger effect = lower value",0.235 (active)
same,normalized growth,"locus YNL207W, strain RIO2, stronger effect = lower value",0.977
same,normalized growth,"locus YNL222W, strain SSU72, stronger effect = lower value",0.958
same,normalized growth,"locus YNL307C, strain MCK1 (second series), stronger effect = lower value",0.238 (active)
same,normalized growth,"locus YOL078W, strain AVO1, stronger effect = lower value",0.969
same,normalized growth,"locus YOL136C, strain PFK27, stronger effect = lower value",0.273 (active)
same,normalized growth,"locus YOR061W, strain CKA2, stronger effect = lower value",0.346 (active)
same,normalized growth,"locus YOR119C, strain RIO1, stronger effect = lower value",0.307 (active)
same,normalized growth,"locus YOR231W, strain MKK1, stronger effect = lower value",0.207 (active)
same,normalized growth,"locus YOR329C, strain SCD5, stronger effect = lower value",0.981
same,normalized growth,"locus YPL031C, strain PHO85, stronger effect = lower value",0.292 (active)
same,normalized growth,"locus YPL153C, strain RAD53, stronger effect = lower value",0.279 (active)
same,normalized growth,"locus YPL204W, strain HRR25, stronger effect = lower value",0.312 (active)
same,normalized growth,"locus YPL209C, strain IPL1, stronger effect = lower value",0.977
same,normalized growth,"locus YPL256C, strain CLN2, stronger effect = lower value",0.215 (active)
same,normalized growth,"locus YPR025C, strain CCL1, stronger effect = lower value",0.974
same,normalized growth,"locus YPR106W, strain ISR1, stronger effect = lower value",0.962
same,normalized growth,"locus YPR111W, strain DBF20, stronger effect = lower value",0.943
same,normalized growth,"strain NNK1, stronger effect = lower value",0.98
same,normalized growth,"strain TSCII, stronger effect = lower value",0.96
